12-LOX inh: ALOX12 (human) lipoxygenase inhibition; 580,000 tested, 1.1% active; AID 1671190; P18054; purified 12hLO, xylenol orange hydroperoxide absorbance; Potency, µM (series often up to 108 µM), without a hit: at the highest dose activity change, negative = inhibition, usual class: inhibitors
Target sequence (P18054 whole entry, looked up): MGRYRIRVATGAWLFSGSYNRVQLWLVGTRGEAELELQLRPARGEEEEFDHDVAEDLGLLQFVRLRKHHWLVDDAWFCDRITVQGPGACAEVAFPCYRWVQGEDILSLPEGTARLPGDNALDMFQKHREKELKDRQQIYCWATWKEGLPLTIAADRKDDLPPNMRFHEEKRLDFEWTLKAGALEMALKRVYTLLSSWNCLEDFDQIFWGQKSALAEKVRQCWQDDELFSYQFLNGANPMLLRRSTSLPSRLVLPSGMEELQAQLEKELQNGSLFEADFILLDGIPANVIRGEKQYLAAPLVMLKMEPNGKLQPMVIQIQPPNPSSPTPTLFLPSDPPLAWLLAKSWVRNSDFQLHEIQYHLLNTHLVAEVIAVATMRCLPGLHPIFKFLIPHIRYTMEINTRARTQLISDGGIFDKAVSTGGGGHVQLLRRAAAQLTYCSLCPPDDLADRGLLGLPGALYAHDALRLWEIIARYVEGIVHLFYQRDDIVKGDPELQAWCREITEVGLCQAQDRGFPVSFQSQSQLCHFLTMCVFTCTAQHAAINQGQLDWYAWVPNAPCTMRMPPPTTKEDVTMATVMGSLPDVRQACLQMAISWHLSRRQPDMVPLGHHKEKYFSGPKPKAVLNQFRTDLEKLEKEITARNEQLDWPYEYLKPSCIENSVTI
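Hydroperoxide product was detected by ferrous iron/xylenol orange as the 573 to 405 nm absorbance ratio. Arachidonic acid at 40 uM (final) was turned over for 30 min at room temperature by 150 nM human 12hLO, pH 7.0 Hepes buffer, after 15 min compound preincubation.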
PLK1 PBD inh: inhibitors of human PLK1 polo-box domain binding; Plk1 PBD binding of FITC phosphopeptide, fluorescence polarization; Potency, µM, without a hit: max response, negative = inhibition, hits mostly inhibitors; 360,000 tested, 2.8% active; also: series mostly up to about 57 µM; nearly all actives have a fitted effect of over 65% in size
VDR inhibitor: blocks the human vitamin D receptor | P11473 | VDR-SRC2-3 peptide fluorescence polarization, 2 h | Potency, µM, without a hit: max response, negative = inhibition, actives largely listed as inhibitors | 400,000 tested, 0.93% active | AID 504847
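Reagent solutions, kept cold and dark, are dispensed first; compounds are then pinned in at 23 nl, plates briefly spun, and incubated 2 h at ambient temperature. Inhibition of VDR–SRC2-3 peptide binding is read by fluorescence polarization.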
Sfp inh: Sfp phosphopantetheinyl transferase inhibition | Q9F4F7 | Potency, µM, for inactives: largest response in the series, negative = inhibition, hits mostly inhibitors | Biochemical Sfp PPTase activity, qHTS | 310,000 tested, 3.5% active;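 also: the enzyme is Sfp with the accession as filed and its product quenches rhodamine fluorescence; 0% = enzyme reaction without inhibitor and -100% = no enzyme wells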
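With Hepes-Na pH 7.6 buffer containing 10 mM MgCl2, Sfp (15 nM) modified BHQ-2-YbbR (12.5 uM) using rhodamine-CoA (5 uM). Two reads 30 minutes apart at 525/598 nm yielded each well's rate.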
Numbers without * were called inactive; ? = inconclusive; . = no result shown; [ ] = another dose, or the depositor's remark. Hits are enriched below; roughly 4.2% of the tested compounds scored in any of these assays. Calls follow the shape of the dose curve; as a rule, active = well fitted curve in the direction sought with a large enough effect; inconclusive = small, poorly fitted or top-dose-only effect, or another doubt; inactive = no such curve, though single readings can be large; an effect the other way counts as inactive or inconclusive. Unless noted, % is scaled to controls: 0 for no effect and ±100 for the full control effect; potency is read from the fitted curve at half-maximal effect.

SMILES | 12-LOX inh | PLK1 PBD inh | VDR inhibitor | Sfp inh
O=[N+]([O-])c1ccccc1-c1ccc(C(=S)N2CCCCC2)o1 | 0% | -19% | ? | 25µM*
O=C1ON=C(c2ccccc2)/C1=C\c1ccco1 | 6.3µM* | 9.5µM* | ? | 14µM*
CC[C@H]1CN(C(=O)c2ccc(F)cc2)CC[C@H]1CC(=O)N1CCC(C(=O)OC)CC1 | 3%[176 µM] | . | . | .
CCC(N)(CC)c1cn(CC2CCCN(S(C)(=O)=O)C2)nn1 (stereo not given) | 20µM* | . | . | .
CCCOC(=O)c1c(-c2ccc(C)cc2C)csc1NC(=O)C1C2CCC(O2)C1C(=O)O (stereo not given) | ? | 12µM* | ? | ?
Cc1cc(C)c2[nH]c(=O)c(C(c3nnnn3CC3CCCO3)N3CCCC(C)C3)cc2c1 (stereo not given) | ? | -4% | -2% | 22µM*
Cc1cccc(-n2cnc(C(=O)O)c2)n1 | -10% | 1% | 9% | 56µM*
O=C(Oc1cccc(C(=S)N2CCOCC2)c1)c1ccccc1 | -21% | ? | -11% | 56µM*
O=C(CSc1nncn1-c1ccccn1)Nc1ccccc1Cl | 70% | -4% | 4% | 5%
CCCCC1=CC2=C(c3ccco3)C(=O)C(C)(OC(=O)c3ccc(OC)cc3)C(=O)C2=CN1CC1CC1 (stereo not given) | ? | -19% | -11% | 17%
NC(=O)C1CCCN(C(=O)c2ccc3c(c2)NC(=O)CS3)C1 (stereo not given) | ? | 3% | -8% | .
COc1ccc(C2C(C(=O)C(C)(C)C)=C(O)C(=O)N2Cc2ccccc2)cc1 (stereo not given) | -25% | -9% | -9% | 20%
CN(C)c1ccc(CN2CCOC[C@H]2c2ncc(-c3ccc(F)cc3F)[nH]2)cc1 | 46%[176 µM] | . | . | .
Cc1ccc(/C=C(\C#N)C(=O)NCc2ccco2)o1 | 403% | 2% | -13% | 50µM*
O=C(CC1CCCC1)Nc1cc(S(=O)(=O)N2CCOCC2)ccc1O | ? | 6µM* | ? | .
CCOC(=O)Cc1csc(NC(=O)CC)n1 | 2% | -8% | -3% | 0%
Cc1cc(OCCN2CC(C)OC(C)C2)ccc1[N+](=O)[O-] (stereo not given) | ? | -4% | 3% | -26%
O=C(O)c1ccc(CSCc2ccccc2Cl)o1 | -4% | 21µM* | ? | 21%
CC(C)CCn1c(SCC(=O)c2ccccc2)nc2c1c(=O)[nH]c(=O)n2C | 9% | -8% | -1% | 6%
N#C/C(=C\c1ccc(Cl)cc1)c1nc(-c2cc3ccccc3oc2=O)cs1 | 0% | . | -6% | .
COc1ccc(/C=C/c2cc(=O)c3cc(Cl)ccc3o2)cc1 | -20% | -6% | -5% | 50µM*
Cn1c(=O)c2c(nc(NCCOc3ccc(C(C)(C)C)cc3)n2C)n(C)c1=O | 1% | -1% | -20% | 22%
CCOC(=O)NC(N(O)c1cccc(Cl)c1)C(Cl)(Cl)Cl (stereo not given) | ? | ? | 32µM* | 11µM*
Cc1cc(Br)ccc1NC(=O)C1C2CCC(O2)C1C(=O)O (stereo not given) | 5µM* | -12% | -9% | 6%
Cc1nonc1CN(C)C(=O)c1cc(COc2ccc(F)cc2Cl)on1 | -10% | -6% | -2% | -6%
SMILES | 12-LOX inh | PLK1 PBD inh | VDR inhibitor | Sfp inh
C=CCSSSCC=C | . | . | 25µM* | 40µM*
CC[C@H](C)/C=C(C)/C=C/C(=O)Cc1cc(O)c(C)c(O)c1C=O | ? | -17% | -24% | 89µM*
CCOC(=O)C1(C)CCCN1C(=O)c1ccc2ccccc2c1 (stereo not given) | 19% | 2% | . | .
COc1cc(NC(=O)c2ccccc2F)c(OC)cc1NC(=O)CN1CCCCC1 | -11% | -7% | -17% | -11%
COc1ccc(N(CC(=O)N2CCN(c3cccc(Cl)c3)CC2)S(=O)(=O)c2c(C)noc2C)cc1 | 7% | 1% | 2% | 17%
COC(=O)c1ccc(C2/C(=C(/O)c3ccc(OC)cc3)C(=O)C(=O)N2Cc2ccco2)cc1 (stereo not given) | ? | -9% | -7% | 22µM*
Cn1c(=O)n(Cc2ccc(Cl)cc2)c2ccccc21 | -2% | -9% | -6% | -11%
CCN1CCN(CCOc2cccc(Cl)c2Cl)CC1 | ? | -2% | 1% | 50µM*
O=C(C(=O)N1CCc2ccccc2C1)c1cn(CC(=O)N2CCCC2)c2ccccc12 | -16% | -8% | -4% | 9%

High-throughput results (PubChem)
